From PubChem BioAssay
Hits are enriched below; roughly 2.3% of the tested compounds scored in any of these assays.
U2OS ROS induce = ROS inducers in U2OS cancer cells, primary screen, cell-based, H2DCF-DA fluorescence; U2OS ROS induction; 2% of 46,000 active; ROS induction (% of piperlongumine), % at 10 µM; in the data active means ROS induction above about 79%, passing the limit was not always enough
YB-1 expr inh = inhibitors of YB-1 gene expression, primary screen, cell-based, fluorescence | U2OS, qRT-PCR YB-1 vs CDIP delta delta Cp, 16 h; stronger effect = higher value; zero = DMSO, each unit about twofold | delta delta Cp (YB-1 minus CDIP) (test concentration not listed) | 0.37% of 30,000 active | AID 434959, 2010;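 active means delta delta Cp rounded down to an integer at or above 3, about 3 SD of DMSO wells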;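 further: higher means less YB-1 transcript or more CDIP transcript relative to DMSO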
Numbers stand for hits.

How did CC1=C(C(=O)OCc2ccccc2)C(c2cccc(O)c2)C2=C(CC(c3ccccc3)CC2=O)N1 (stereo not drawn) do in these assays?
U2OS ROS induce: 183

Results for CCc1cccc(C)c1NC(=O)CCC(=O)N1CCOc2ccccc21 ?
U2OS ROS induce: inactive

Results for C[C@@H]1CN([C@@H](C)CO)C(=O)c2cccc(NC(=O)Nc3ccc(F)cc3)c2O[C@H]1CN(C)Cc1ccc2c(c1)OCO2 ?
U2OS ROS induce: 115; YB-1 expr inh: inactive

How did CNC(=O)Cn1ncc2c(C)n(Cc3ccccc3)c(C)c2c1=O do in these assays?
U2OS ROS induce: inactive

Results for C[C@@H]1CN([C@H](C)CO)C(=O)Cc2cc(NC(=O)CCCN(C)C)ccc2O[C@@H]1CN(C)CC1CCCCC1 ?
U2OS ROS induce: 93.3; YB-1 expr inh: inactive

How did O=C1CC(c2ccccc2Cl)Cc2c1cnn2-c1nc2ccccc2s1 (stereo not drawn) do in these assays?
U2OS ROS induce: inactive

What do the screens show for `C[C@@H]1CN([C@H](C)CO)C(=O)c2cccc(NC(=O)CCCCCC(=O)Nc3ccccc3N)c2O[C@H]1CN(C)Cc1ccc(-c2ccccc2)cc1`?
U2OS ROS induce: 126; YB-1 expr inh: inactive

How did COc1ccc(CN(C)C[C@@H]2Oc3c(NC(=O)Nc4ccccc4)cccc3C(=O)N([C@@H](C)CO)C[C@H]2C)cc1 do in these assays?
U2OS ROS induce: inactive; YB-1 expr inh: inactive

How did CCCCc1c(-c2ccc(O)cc2)[nH]c2nccnc12 do in these assays?
U2OS ROS induce: inactive; YB-1 expr inh: 3.3

What do the screens show for `O=C(Cn1c(-c2cccs2)cc2ccccc21)NC1CCCCC1`?
U2OS ROS induce: 115

How did CCN(C(=O)CSc1ncnc2c1sc1ccccc12)c1cccc(C)c1 do in these assays?
U2OS ROS induce: inactive

How did COc1ccc(NC(=S)N(Cc2ccccc2)Cc2cccn2Cc2ccc(C)cc2C)cc1OC do in these assays?
U2OS ROS induce: inactive

Results for O=C1c2ccccc2C(=O)N1CN1CCCCC1 ?
U2OS ROS induce: inactive

What do the screens show for `COC(=O)C1(Cc2ccc(O)cc2)OC(=O)C(OC)=C1c1ccc(O)cc1` (stereo not drawn)?
U2OS ROS induce: inactive; YB-1 expr inh: 4.35

Results for COc1ccc(-c2nc3ccc4ccccc4c3c3c2CCC3)cc1 ?
U2OS ROS induce: 138; YB-1 expr inh: inactive

How did O=C(NC1CCCC1)c1ccc(COc2cc(Cl)ccc2Cl)o1 do in these assays?
U2OS ROS induce: inactive

What do the screens show for `CC(=O)Oc1ccc2cc(-c3nc4c(s3)CCc3ccccc3-4)c(=O)oc2c1`?
U2OS ROS induce: 129

What do the screens show for `CC1CCCCN1C(=O)c1ccccc1NS(=O)(=O)c1ccc2ccccc2c1` (stereo not drawn)?
U2OS ROS induce: inactive

How did COc1ccc(S(=O)(=O)Nc2ccc3c(c2)CC(=O)N([C@H](C)CO)C[C@@H](C)[C@@H](CN(C)S(=O)(=O)c2c(C)noc2C)O3)cc1 do in these assays?
U2OS ROS induce: 89; YB-1 expr inh: inactive

Results for CC(C)NC(=O)N(C)C[C@H]1Oc2ccc(NC(=O)Nc3ccc4c(c3)OCO4)cc2CC(=O)N([C@@H](C)CO)C[C@@H]1C ?
U2OS ROS induce: inactive; YB-1 expr inh: inactive

What do the screens show for `Cc1ccc(OCc2nn(C)c3ccccc23)cc1`?
U2OS ROS induce: inactive

How did N#Cc1ccc(CSc2nc(-c3cccs3)c3c(c2C(=O)O)CCCC3)cc1 do in these assays?
U2OS ROS induce: inactive; YB-1 expr inh: inactive

Results for Cc1cccc(N(CC(=O)Nc2ccccc2)S(C)(=O)=O)c1C ?
U2OS ROS induce: inactive

How did COc1cccc(OCCSc2nc3ccccc3s2)c1 do in these assays?
U2OS ROS induce: inactive

What do the screens show for `C=C1C(=O)O[C@H]2C1CCC(=C)[C@@H]1C[C@H](OC(=O)C=C(C)C)C(=C)[C@@H]12` (stereo partly drawn)?
U2OS ROS induce: inactive; YB-1 expr inh: inactive

What do the screens show for `CCOC(=O)c1cnc2ccc(OCC)cc2c1N(C)Cc1ccccc1`?
U2OS ROS induce: 139; YB-1 expr inh: inactive

How did COc1ccc(-c2noc(CSc3nnc(-c4ccccc4)n3C)n2)cc1 do in these assays?
U2OS ROS induce: 124.6

Results for COc1ccc(S(=O)(=O)N(CCc2ccccc2)CC(=O)Nc2cccc(Cl)c2)cc1OC ?
U2OS ROS induce: inactive

How did CCN(CC)/C(=N/S(=O)(=O)c1ccc(Cl)cc1)c1ccccc1 do in these assays?
U2OS ROS induce: inactive

Results for CCOC(=O)c1ccc2nc(C(F)(F)F)nc(NCc3ccc(Cl)cc3)c2c1 ?
U2OS ROS induce: inactive; YB-1 expr inh: inactive

What do the screens show for `C=CCN1C(=O)[C@]2(O[C@H](CCn3cc(CCO)nn3)[C@@H]([Si](C)(C)c3ccc(OC)cc3)[C@@H]2C)c2ccccc21`?
U2OS ROS induce: inactive; YB-1 expr inh: inactive

Results for N#Cc1cc2c(=O)n3ccccc3nc2n(-c2cccc(C(F)(F)F)c2)c1=O ?
U2OS ROS induce: inactive

Results for O=C1O[C@@H](c2ccccc2)[C@@H](c2ccccc2)N2[C@@H](c3ccccc3OCCO)[C@]3(C(=O)Nc4ccc(C#CC5(O)CCCCCC5)cc43)[C@@H](C(=O)NC[C@H](O)c3ccccc3)[C@H]12 ?
U2OS ROS induce: inactive; YB-1 expr inh: inactive

Results for CCC(C)NC(=O)COc1ccc(C(C)(C)c2ccccc2)cc1 (stereo not drawn) ?
U2OS ROS induce: inactive

Results for C[C@@H]1CN([C@H](C)CO)C(=O)c2cc(NC(=O)Cc3cn(C)c4ccccc34)ccc2O[C@H]1CN(C)Cc1ccc2c(c1)OCO2 ?
U2OS ROS induce: inactive; YB-1 expr inh: inactive

How did Cc1noc(C)c1NC(=O)Nc1cccc2c1O[C@H](CN(C)Cc1ccc(Oc3ccccc3)cc1)[C@@H](C)CN([C@@H](C)CO)C2=O do in these assays?
U2OS ROS induce: 88; YB-1 expr inh: inactive

How did N#CCCN(C(=O)c1ccc2c(=O)n3c(nc2c1)CCCC3)c1ccccc1 do in these assays?
U2OS ROS induce: inactive

Results for Nc1nc(SCC(=O)NCC2CCCO2)[nH]c(=O)c1-c1ccccc1 (stereo not drawn) ?
U2OS ROS induce: inactive

Results for COc1ccc(C#Cc2cnc3c(c2)C(=O)N([C@H](C)CO)C[C@H](C)[C@H](CN(C)S(=O)(=O)c2ccc(C)cc2)O3)cc1OC ?
U2OS ROS induce: 139.9; YB-1 expr inh: inactive

Results for COc1ccc(-c2cc(C(F)F)n3ncc(C(=O)Nc4cccc(S(=O)(=O)N5CCOCC5)c4)c3n2)cc1 ?
U2OS ROS induce: 133

What do the screens show for `COc1ccc(NC(=O)COc2ccccc2[N+](=O)[O-])cc1Cl`?
U2OS ROS induce: inactive

How did Cc1ccc(CSc2nc3ccccc3s2)cc1 do in these assays?
U2OS ROS induce: inactive

Results for CCN(CC)C(=S)NC1CCCCC1 ?
U2OS ROS induce: inactive

How did O=C(c1ccccc1SCc1ccccc1)N1CCCc2ccccc21 do in these assays?
U2OS ROS induce: inactive
